Source: PubChem BioAssay AID463173 (ICCB-Longwood Screening Facility, Harvard Medical School, 2010)
Hit rate of the full screen: of about 52,000 compounds, about 4,300 (8.3%) were called active. Many of the other results were omitted from the sample, so actives are more common in it than they were. Values without a mark were called inactive. Cut-off read from the data, not from the text of the source: active = survival mostly below about 52% (no sharp cut-off); inactive = mostly above about 56%.

system: DeltatarO mutant; test: S. aureus survival, RN4220 and DeltatarO strains – OD600, teichoic acid synthesis inhibitors, primary screen (AID 463173); settings: S. aureus RN4220 wild type/DeltatarO growth, OD600, 18 h, hits give low values, screened at 18.75 µg/mL (by protocol)

Compared with `c1ccc(C2=NNC(c3nc4ccccc4[nH]3)C2)cc1` (stereo not given), `O=C(/C=C/c1ccccc1)Nc1cc(-c2nc3ccccc3o2)ccc1Cl` is lower in survival: 60% for the first, 59% for the second.

Compared with `CCCOC(=O)C1=C(C)OC23OC(N)=C(C#N)C12C(=O)c1ccccc13` (stereo not given), `CCN1C(=O)CC(n2c(C)nc3ccccc32)C1=O` (stereo not given) is higher in survival: 80% for the first, 96% for the second.

First: O=C(Cn1c(-c2cccs2)cc2ccccc21)NCCCN1CCN(c2ccccc2F)CC1
Second: Cc1ccc(S(=O)(=O)N(CC(O)Cn2c3ccccc3c3ccccc32)c2cccc(C(=O)NCCO)c2)cc1 (stereo not given)
The survival of the first is higher: 69% for the first, 56% for the second.

First: CCn1c(SCc2cccc(Br)c2)nnc1-c1nonc1NC(C)=O
Second: Cc1ccc(OC(=O)CSc2nnc(-c3ccco3)n2-c2ccccc2)cc1
The survival of the first is higher: 108% for the first, 52% for the second.

Going from `CC1CCN(C(=O)c2cnn(-c3ccc(Cl)cc3)c2C2CCN(C(=O)OC(C)(C)C)CC2)CC1` to `COc1ccc(Cl)cc1C(=O)N1CCCC1`, the survival rises from 76% to 100%.

First: Cc1nc2nc(C)c(NS(=O)(=O)c3ccc(CC(C)C)cc3)c(=O)n2[nH]1
Second: Cc1ccc(C(=O)Nc2nnc(S(=O)(=O)N(C)Cc3ccc(F)cc3)s2)cc1
The survival of the first is higher: 89% for the first, 60% for the second.

`Cc1ccccc1NC(=O)Nc1nnc(N2CCCCCC2)s1` and `Cc1cc(=O)n2nc(N3CCC(C(=O)Nc4ccc(Br)cc4F)CC3)sc2n1` are the same in survival: 94% for the first, 94% for the second.

First: CCc1ccccc1NC(=O)CCc1c(C)nc2cc(-c3ccccc3)nn2c1C
Second: COc1ccccc1CNC(=O)CCc1c(C)nc2cc(-c3ccc(Cl)cc3)nn2c1C
The survival of the first is lower: 59% for the first, 129% for the second.

Going from `Cc1cc2oc(C(=O)N(Cc3ccc(N(C)C)cc3)CC3CCCO3)c(C)c2cc1Cl` (stereo not given) to `Cc1ccc(N(Cc2cccs2)C(=O)C(C)Oc2ccc(Cl)c(C)c2)cc1` (stereo not given), the survival falls from 65% to 58%.

Compared with `Cc1ccccc1CNCCSc1nnnn1C`, `Cc1ccc(-c2nn(-c3ccccc3)c3[nH]c(=O)c(CNCCN4CCOCC4)cc23)cc1` is higher in survival: 84% for the first, 115% for the second.

Going from `CCc1ccc(-c2nc3cc(NC(=O)c4ccc(F)cc4)ccc3o2)cc1` to `CCc1ccc(-c2nc3cc(NC(=O)c4ccc(C)c(C)c4)ccc3o2)cc1`, the survival rises from 83% to 151%.

Going from `COc1ccc2oc(-c3ccc(C)c(NC(=O)c4ccc5c(c4)OCCO5)c3)nc2c1` to `Cc1ccc2oc(-c3ccc(C)c(NC(=O)c4ccc5c(c4)OCCO5)c3)nc2c1`, the survival falls from 70% to 48%.

First: Cc1ccc(S(=O)(=O)N(CC(O)Cn2c3ccccc3c3ccccc32)c2cccc(C(=O)N(C)C)c2)cc1 (stereo not given)
Second: CCc1ccc2c(c1)c(=O)c(S(=O)(=O)c1ccccc1)cn2CC(=O)Nc1ccc(OC)cc1
The survival of the first is lower: 54% for the first, 76% for the second.

Compared with `COc1ccccc1-c1ccnc2c(-c3ccc(Br)cc3)c(C)nn12`, `COc1cccc(-c2ccnc3c(-c4ccc(F)cc4)c(C)nn23)c1` is lower in survival: 94% for the first, 93% for the second.

Compared with `CCc1nn2c(-c3ccco3)ccnc2c1-c1ccc(F)cc1`, `Cc1nn2c(-c3ccco3)ccnc2c1-c1ccc(F)cc1` is higher in survival: 81% for the first, 90% for the second.

Compared with `COc1ccc(-c2ccnc3c(-c4ccc(F)cc4)c(C)nn23)cc1OC`, `CCc1nn2c(-c3ccco3)ccnc2c1-c1ccccc1` is lower in survival: 88% for the first, 84% for the second.

Compared with `Cc1cc2nn(-c3ccc(F)cc3)nc2cc1NC(=O)c1cc(Cl)ccc1Cl`, `O=C(Nc1ccc2oc(-c3ccc4ccccc4c3)nc2c1)c1cc(Cl)ccc1Cl` is lower in survival: 141% for the first, 86% for the second.

First: CC1CCCN(S(=O)(=O)c2ccc3c(c2)CCN3C(=O)CCC(=O)O)C1 (stereo not given)
Second: Cc1cc(C)cc(NC(=O)c2cc(S(=O)(=O)N3CCCC3)ccc2F)c1
The survival of the first is higher: 96% for the first, 92% for the second.

Going from `Cc1ccc(N2CC(c3nnc(NC(=O)c4ccco4)s3)CC2=O)cc1Cl` (stereo not given) to `CN(Cc1ccco1)S(=O)(=O)c1nnc(NC(=O)c2ccccc2Cl)s1`, the survival falls from 77% to 76%.

Going from `NC(CC(=O)OC1CCCCC1)C(=O)OC1CCCCC1` (stereo not given) to `O=C(/C=C/c1ccco1)NC(=S)NC1CCCCC1`, the survival rises from 89% to 115%.

Going from `O=C(Nc1ccc(F)c(Cl)c1)C1CCCN(c2ncnc3onc(-c4ccc(F)cc4)c23)C1` (stereo not given) to `O=C(COc1ccccc1[N+](=O)[O-])Nc1cc(-c2nc3cc(Cl)ccc3o2)ccc1Cl`, the survival falls from 78% to 66%.

Going from `CC(C)COc1ccc(C(=O)Nc2nnc(S(=O)(=O)N(C)Cc3ccco3)s2)cc1` to `COc1cc(OC)cc(C(=O)Nc2cc(-c3nc4cc(Cl)ccc4o3)ccc2Cl)c1`, the survival falls from 79% to 71%.

Going from `O=C(CCCSc1nc(-c2ccco2)cc(C(F)(F)F)n1)NC1CCCCC1` to `Cc1ccc(Cn2ccnc2SCC(=O)NCc2ccc(F)cc2)cc1`, the survival rises from 86% to 101%.

`CN1C(C(=O)Nc2ccc(F)cc2F)=CC(c2ccc3c(c2)OCO3)=NS1(=O)=O` and `O=C(Cc1ccccc1)Nc1cc(-c2nc3cc(Cl)ccc3o2)ccc1Cl` are the same in survival: 68% for the first, 68% for the second.

`COC(=O)c1ccccc1NC(=O)CCc1c(C)nc2cc(-c3ccc(Cl)cc3)nn2c1C` was tested, and the survival was 41% (active).
For `CC(C)c1ccc2oc(-c3cccc(NC(=O)c4ccc5c(c4)OCCO5)c3)nc2c1`, the survival was 28% (active).
With `CCc1ccc(C(=O)Nc2cccc(-c3nc4cc(C(C)C)ccc4o3)c2)cc1` the survival was 41% (active).
For `Cc1ccc(S(=O)(=O)N(CC(O)Cn2c3ccccc3c3ccccc32)c2cccc(C(N)=O)c2)cc1` (stereo not given), the survival was 38% (active).
For `CCc1nn2c(-c3ccccc3OC)ccnc2c1-c1ccc(F)cc1`, the survival was 2% (active).
In the case of `CCc1nn2c(-c3ccccc3OC)ccnc2c1-c1ccccc1`, the survival is reported as 0% (active).
In the case of `Cc1ccccc1-c1ccnc2c(-c3ccc(F)cc3)c(C)nn12`, the survival is reported as 6% (active).
For `Cc1ccc(C(=O)Nc2nnc(S(=O)(=O)N(C)Cc3ccco3)s2)cc1`, the survival was 39% (active).
With `CN(Cc1ccco1)S(=O)(=O)c1nnc(NC(=O)c2ccccc2)s1` the survival was 23% (active).
With `O=C(Nc1cc(-c2nc3cc(Cl)ccc3o2)ccc1Cl)c1cccc2ccccc12` the survival was 44% (active).
In the case of `O=C(Nc1cc(-c2nc3cc(Cl)ccc3o2)ccc1Cl)c1ccco1`, the survival is reported as 41% (active).
In the case of `O=C(/C=C/c1ccccc1)Nc1cc(-c2nc3cc(Cl)ccc3o2)ccc1Cl`, the survival is reported as 46% (active).
